According to PMC7862700, “An all-to-all approach to the identification of sequence-specific readers for epigenetic DNA modifications on cytosine”:

Tests used:
Experiment in all cases: DAPPL (digital affinity profiling via proximity ligation, sequencing); 10 mM Tris-HCl pH 7.5, 50 mM NaCl, 1 mM DTT, 4% glycerol, room temperature, 30 min; GST-TFs on glutathione beads, 16-mer random dsDNA library, 0.1% formaldehyde crosslink after washing; high values mean tight binding
Details in all cases: protein: recombinant; tags: N-terminal GST; dsDNA, one strand shown
FLI1 = biological target: T1, FLI1 (Homo sapiens, UniProt Q01543 1-452)
T1 sequence: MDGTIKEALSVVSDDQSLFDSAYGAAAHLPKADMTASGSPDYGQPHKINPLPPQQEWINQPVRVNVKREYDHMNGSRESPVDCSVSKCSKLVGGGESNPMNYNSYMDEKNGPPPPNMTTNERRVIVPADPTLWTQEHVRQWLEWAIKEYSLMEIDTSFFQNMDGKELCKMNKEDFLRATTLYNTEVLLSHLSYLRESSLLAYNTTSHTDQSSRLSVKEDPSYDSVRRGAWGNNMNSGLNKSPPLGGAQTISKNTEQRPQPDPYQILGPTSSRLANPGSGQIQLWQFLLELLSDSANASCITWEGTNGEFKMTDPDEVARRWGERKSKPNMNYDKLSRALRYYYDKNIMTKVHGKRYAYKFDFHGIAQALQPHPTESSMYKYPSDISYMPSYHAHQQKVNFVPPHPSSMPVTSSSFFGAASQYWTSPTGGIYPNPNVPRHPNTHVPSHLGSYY
Procedure, shortened: (§1)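 Beads coated with glutathione captured GST-fused human transcription factors that had been expressed in yeast, and the factors were then given DNA barcodes and pooled with a tag-only sample. The pools were incubated with 200 nmole of a random double-stranded 16-mer DNA library in Tris/NaCl/DTT/glycerol buffer for 30 min at room temperature, washed, crosslinked with 0.1% formaldehyde and proximity-ligated with BsaI/T4 ligase at 37 °C for 1 h. PCR amplification and Illumina NextSeq500 sequencing came last. Binding signal is each hexamer's read frequency for a factor divided by its frequency for the tag-only sample.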

ELK1 = biological target: T2, ELK1 (Homo sapiens, UniProt P19419 1-428)
T2 sequence: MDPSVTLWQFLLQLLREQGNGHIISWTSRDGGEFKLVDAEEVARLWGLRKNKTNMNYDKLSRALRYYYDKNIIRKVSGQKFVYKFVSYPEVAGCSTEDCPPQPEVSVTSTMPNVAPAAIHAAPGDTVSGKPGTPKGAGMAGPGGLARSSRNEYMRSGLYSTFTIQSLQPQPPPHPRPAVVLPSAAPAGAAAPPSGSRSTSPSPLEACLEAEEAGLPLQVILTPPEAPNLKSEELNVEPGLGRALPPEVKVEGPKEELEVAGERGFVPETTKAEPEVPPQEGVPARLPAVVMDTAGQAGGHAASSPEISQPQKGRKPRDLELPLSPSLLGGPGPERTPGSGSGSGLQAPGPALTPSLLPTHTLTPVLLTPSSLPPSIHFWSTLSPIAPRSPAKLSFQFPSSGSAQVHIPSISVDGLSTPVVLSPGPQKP
Procedure, shortened: as §1

GABPA = biological target: T3, GABPA (Homo sapiens, UniProt Q06546 1-454)
T3 sequence: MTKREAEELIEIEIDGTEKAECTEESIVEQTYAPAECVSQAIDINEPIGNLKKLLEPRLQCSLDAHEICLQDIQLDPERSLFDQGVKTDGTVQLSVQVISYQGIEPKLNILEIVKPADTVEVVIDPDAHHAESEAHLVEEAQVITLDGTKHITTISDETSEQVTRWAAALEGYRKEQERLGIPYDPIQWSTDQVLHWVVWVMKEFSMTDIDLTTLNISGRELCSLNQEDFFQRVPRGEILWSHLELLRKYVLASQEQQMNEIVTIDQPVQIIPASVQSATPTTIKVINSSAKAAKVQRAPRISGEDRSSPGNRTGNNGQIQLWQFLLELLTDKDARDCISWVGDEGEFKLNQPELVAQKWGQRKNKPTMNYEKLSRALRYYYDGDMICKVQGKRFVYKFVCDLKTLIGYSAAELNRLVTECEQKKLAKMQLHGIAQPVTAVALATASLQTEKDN
Procedure, shortened: as §1

ERG = biological target: T4, ERG (Homo sapiens, UniProt P11308 1-479)
T4 sequence: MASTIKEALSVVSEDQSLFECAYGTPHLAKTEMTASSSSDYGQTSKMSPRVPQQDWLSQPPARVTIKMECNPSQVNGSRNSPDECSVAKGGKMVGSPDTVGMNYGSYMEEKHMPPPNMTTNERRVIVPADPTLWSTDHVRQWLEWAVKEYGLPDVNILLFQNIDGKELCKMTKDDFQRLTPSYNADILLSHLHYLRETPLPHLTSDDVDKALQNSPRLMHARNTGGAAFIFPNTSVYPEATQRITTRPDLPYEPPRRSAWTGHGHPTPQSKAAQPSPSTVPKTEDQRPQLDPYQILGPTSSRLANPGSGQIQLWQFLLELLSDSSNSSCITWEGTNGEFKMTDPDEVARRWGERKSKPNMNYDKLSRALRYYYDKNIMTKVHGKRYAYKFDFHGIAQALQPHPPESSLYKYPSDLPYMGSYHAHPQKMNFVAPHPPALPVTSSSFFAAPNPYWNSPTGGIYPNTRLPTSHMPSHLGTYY
Procedure, shortened: as §1

ELF1 = ELF1 (Homo sapiens, UniProt P32519 1-619)
Chain of ELF1 (P32519 whole entry): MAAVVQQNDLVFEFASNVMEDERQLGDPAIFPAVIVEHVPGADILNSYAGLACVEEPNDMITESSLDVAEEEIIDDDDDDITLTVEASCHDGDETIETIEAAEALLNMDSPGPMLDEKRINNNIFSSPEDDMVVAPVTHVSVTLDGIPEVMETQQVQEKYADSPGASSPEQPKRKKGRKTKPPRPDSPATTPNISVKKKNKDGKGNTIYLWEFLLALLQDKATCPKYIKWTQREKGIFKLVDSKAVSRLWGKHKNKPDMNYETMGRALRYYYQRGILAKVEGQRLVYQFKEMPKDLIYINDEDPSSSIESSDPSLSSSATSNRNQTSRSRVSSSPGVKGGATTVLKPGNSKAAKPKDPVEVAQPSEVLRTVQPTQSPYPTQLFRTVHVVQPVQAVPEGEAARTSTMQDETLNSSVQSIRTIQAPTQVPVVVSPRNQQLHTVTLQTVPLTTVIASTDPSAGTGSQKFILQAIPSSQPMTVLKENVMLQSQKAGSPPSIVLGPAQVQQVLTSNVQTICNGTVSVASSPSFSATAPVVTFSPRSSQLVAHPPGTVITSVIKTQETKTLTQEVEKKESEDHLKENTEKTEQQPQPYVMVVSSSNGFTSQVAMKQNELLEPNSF
Procedure, shortened: as §1

EHF = biological target: T5, EHF (Homo sapiens, UniProt Q9NZC4 1-300)
T5 sequence: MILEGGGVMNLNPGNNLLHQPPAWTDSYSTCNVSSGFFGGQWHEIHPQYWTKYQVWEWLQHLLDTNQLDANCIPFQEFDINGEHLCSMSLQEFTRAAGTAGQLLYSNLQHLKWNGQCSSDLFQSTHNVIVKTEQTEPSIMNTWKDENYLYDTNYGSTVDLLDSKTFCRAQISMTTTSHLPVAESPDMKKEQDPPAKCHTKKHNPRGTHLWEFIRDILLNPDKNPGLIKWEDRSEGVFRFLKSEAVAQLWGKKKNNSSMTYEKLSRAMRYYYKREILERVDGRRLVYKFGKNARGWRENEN
Procedure, shortened: as §1

SPI1 = SPI1 (Homo sapiens, UniProt P17947 1-270)
Procedure, shortened: as §1

SPIB = SPIB (Homo sapiens, UniProt Q01892 1-262)
Chain of SPIB (Q01892 whole entry): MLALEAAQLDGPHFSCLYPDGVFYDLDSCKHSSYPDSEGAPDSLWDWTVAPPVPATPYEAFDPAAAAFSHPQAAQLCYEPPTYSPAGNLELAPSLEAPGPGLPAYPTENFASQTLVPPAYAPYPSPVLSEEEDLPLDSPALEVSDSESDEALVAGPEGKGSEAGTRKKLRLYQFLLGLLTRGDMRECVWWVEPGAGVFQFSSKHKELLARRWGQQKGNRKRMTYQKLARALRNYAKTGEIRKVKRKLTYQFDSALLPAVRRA
Procedure, shortened: as §1

ELK3 = biological target: T6, ELK3 (Homo sapiens, UniProt P41970 1-407)
T6 sequence: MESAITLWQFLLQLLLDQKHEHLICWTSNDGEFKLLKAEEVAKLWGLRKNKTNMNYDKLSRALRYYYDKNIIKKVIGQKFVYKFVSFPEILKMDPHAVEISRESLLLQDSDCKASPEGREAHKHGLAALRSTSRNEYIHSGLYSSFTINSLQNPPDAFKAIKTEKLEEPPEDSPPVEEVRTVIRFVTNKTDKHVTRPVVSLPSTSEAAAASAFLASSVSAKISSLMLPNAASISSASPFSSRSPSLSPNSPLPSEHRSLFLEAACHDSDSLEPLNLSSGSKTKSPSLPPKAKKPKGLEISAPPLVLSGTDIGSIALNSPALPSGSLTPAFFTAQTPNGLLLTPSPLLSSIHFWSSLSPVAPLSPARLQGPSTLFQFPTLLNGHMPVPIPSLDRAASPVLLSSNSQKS
Procedure, shortened: as §1

AAGTAC
binding signal (FLI1): 1.52 fold enrichment (6-mer frequency, TF over GST control)
binding signal (ELK1): 1.74 fold enrichment (6-mer frequency, TF over GST control)
binding signal (GABPA): 1.44 fold enrichment (6-mer frequency, TF over GST control)
binding signal (ERG): 1.53 fold enrichment (6-mer frequency, TF over GST control)
binding signal (ELF1): 1.49 fold enrichment (6-mer frequency, TF over GST control)
binding signal (EHF): 1.59 fold enrichment (6-mer frequency, TF over GST control)
binding signal (SPI1): 1.62 fold enrichment (6-mer frequency, TF over GST control)
binding signal (SPIB): 1.57 fold enrichment (6-mer frequency, TF over GST control)
binding signal (ELK3): 1.73 fold enrichment (6-mer frequency, TF over GST control)

AACCTC
binding signal (FLI1): 1.22 fold enrichment (6-mer frequency, TF over GST control)
binding signal (ELK1): 1.27 fold enrichment (6-mer frequency, TF over GST control)
binding signal (GABPA): 1.28 fold enrichment (6-mer frequency, TF over GST control)
binding signal (ERG): 1.23 fold enrichment (6-mer frequency, TF over GST control)
binding signal (ELF1): 1.29 fold enrichment (6-mer frequency, TF over GST control)
binding signal (EHF): 1.2 fold enrichment (6-mer frequency, TF over GST control)
binding signal (SPI1): 1.2 fold enrichment (6-mer frequency, TF over GST control)
binding signal (SPIB): 1.19 fold enrichment (6-mer frequency, TF over GST control)
binding signal (ELK3): 1.23 fold enrichment (6-mer frequency, TF over GST control)

AGCAAT
binding signal (FLI1): 1.07 fold enrichment (6-mer frequency, TF over GST control)
binding signal (ELK1): 1.15 fold enrichment (6-mer frequency, TF over GST control)
binding signal (GABPA): 1.09 fold enrichment (6-mer frequency, TF over GST control)
binding signal (ERG): 1.11 fold enrichment (6-mer frequency, TF over GST control)
binding signal (ELF1): 1.18 fold enrichment (6-mer frequency, TF over GST control)
binding signal (EHF): 1.1 fold enrichment (6-mer frequency, TF over GST control)
binding signal (SPI1): 1.1 fold enrichment (6-mer frequency, TF over GST control)
binding signal (SPIB): 1.18 fold enrichment (6-mer frequency, TF over GST control)
binding signal (ELK3): 1.05 fold enrichment (6-mer frequency, TF over GST control)

ATTTCA
binding signal (FLI1): 1.23 fold enrichment (6-mer frequency, TF over GST control)
binding signal (ELK1): 1.17 fold enrichment (6-mer frequency, TF over GST control)
binding signal (GABPA): 1.23 fold enrichment (6-mer frequency, TF over GST control)
binding signal (ERG): 1.25 fold enrichment (6-mer frequency, TF over GST control)
binding signal (ELF1): 1.21 fold enrichment (6-mer frequency, TF over GST control)
binding signal (EHF): 1.24 fold enrichment (6-mer frequency, TF over GST control)
binding signal (SPI1): 1.23 fold enrichment (6-mer frequency, TF over GST control)
binding signal (SPIB): 1.26 fold enrichment (6-mer frequency, TF over GST control)
binding signal (ELK3): 1.23 fold enrichment (6-mer frequency, TF over GST control)

CCTGTT
binding signal (FLI1): 1.79 fold enrichment (6-mer frequency, TF over GST control)
binding signal (ELK1): 1.63 fold enrichment (6-mer frequency, TF over GST control)
binding signal (GABPA): 1.73 fold enrichment (6-mer frequency, TF over GST control)
binding signal (ERG): 1.72 fold enrichment (6-mer frequency, TF over GST control)
binding signal (ELF1): 1.75 fold enrichment (6-mer frequency, TF over GST control)
binding signal (EHF): 1.76 fold enrichment (6-mer frequency, TF over GST control)
binding signal (SPI1): 2 fold enrichment (6-mer frequency, TF over GST control)
binding signal (SPIB): 1.75 fold enrichment (6-mer frequency, TF over GST control)
binding signal (ELK3): 1.94 fold enrichment (6-mer frequency, TF over GST control)

GCCCTT
binding signal (FLI1): 1.23 fold enrichment (6-mer frequency, TF over GST control)
binding signal (ELK1): 1.11 fold enrichment (6-mer frequency, TF over GST control)
binding signal (GABPA): 1.18 fold enrichment (6-mer frequency, TF over GST control)
binding signal (ERG): 1.16 fold enrichment (6-mer frequency, TF over GST control)
binding signal (ELF1): 1.25 fold enrichment (6-mer frequency, TF over GST control)
binding signal (EHF): 1.19 fold enrichment (6-mer frequency, TF over GST control)
binding signal (SPI1): 1.22 fold enrichment (6-mer frequency, TF over GST control)
binding signal (SPIB): 1.28 fold enrichment (6-mer frequency, TF over GST control)
binding signal (ELK3): 1.24 fold enrichment (6-mer frequency, TF over GST control)

AACGAT
binding signal (FLI1): 1.28 fold enrichment (6-mer frequency, TF over GST control)
binding signal (ELK1): 1.16 fold enrichment (6-mer frequency, TF over GST control)
binding signal (GABPA): 1.13 fold enrichment (6-mer frequency, TF over GST control)
binding signal (ERG): 1.21 fold enrichment (6-mer frequency, TF over GST control)
binding signal (ELF1): 1.24 fold enrichment (6-mer frequency, TF over GST control)
binding signal (EHF): 1.17 fold enrichment (6-mer frequency, TF over GST control)
binding signal (SPI1): 1.17 fold enrichment (6-mer frequency, TF over GST control)
binding signal (SPIB): 1.21 fold enrichment (6-mer frequency, TF over GST control)
binding signal (ELK3): 1.24 fold enrichment (6-mer frequency, TF over GST control)

TTGTGT
binding signal (FLI1): 1.25 fold enrichment (6-mer frequency, TF over GST control)
binding signal (ELK1): 1.28 fold enrichment (6-mer frequency, TF over GST control)
binding signal (GABPA): 1.15 fold enrichment (6-mer frequency, TF over GST control)
binding signal (ERG): 1.12 fold enrichment (6-mer frequency, TF over GST control)
binding signal (ELF1): 1.18 fold enrichment (6-mer frequency, TF over GST control)
binding signal (EHF): 1.08 fold enrichment (6-mer frequency, TF over GST control)
binding signal (SPI1): 1.09 fold enrichment (6-mer frequency, TF over GST control)
binding signal (SPIB): 1.25 fold enrichment (6-mer frequency, TF over GST control)
binding signal (ELK3): 1.22 fold enrichment (6-mer frequency, TF over GST control)
